# Screening data as filed in PubChem.
# EPAC1 ag val: Validation qHTS for agonist of cAMP-regulated guanine nucleotide exchange factor 3 (EPAC1) | Rap guanine nucleotide exchange factor 3 (Homo sapiens), O95398 | EPAC1 Rap1b BODIPY-GDP exchange, fluorescence | Potency, µM, without a hit: max response, positive = active, usual class: activators | 16,000 tested, 1% active; note: nearly all actives have a fitted effect of over 70% in size
# EPAC2 ant val: Validation qHTS for antagonist of cAMP-regulated guanine nucleotide exchange factor 4 (EPAC2). 16,000 tested, 1.7% active. AID 1645886, 2021. Rap guanine nucleotide exchange factor 4 (Homo sapiens), Q8WZA2. EPAC2 Rap1B BODIPY-GDP exchange, fluorescence. Potency, µM (titrated, usually from 112 µM), for inactives: top-dose activity, negative = inhibition, actives largely listed as inhibitors;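 note: 100% = activation by cAMP agonist control; nearly all actives have a fitted effect of over 40% in size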
#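 Fluorescent exchange read-out: 100 nM EPAC2 with 250 nM RAP1B–BODIPY-GDP and 50 uM GDP; BODIPY-GDP release lowers fluorescence. Read at 480/540 nm every 5 min for 30 min at room temperature; normalized to 6.5 mM cAMP.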
# An asterisk follows results filed as active; i = inactive; ? = inconclusive; ! = a repeat was not active. In the library only some 3.1% were active in any assay of this set; here they are far more common. Calls come from the whole dose curve; as a rule, active = well fitted curve in the direction sought with a large enough effect; inconclusive = small, poorly fitted or top-dose-only effect, or another doubt; inactive = no such curve, though single readings can be large; an effect the other way counts as inactive or inconclusive. Unless noted, % is set by controls: 0 for no effect and ±100 for the full control effect; potency is the fitted concentration of half-maximal effect.
SMILES,EPAC1 ag val,EPAC2 ant val
COC(=O)N1CCC2(CCCN(c3cccc(-c4ccccc4)c3)C2)CC1,112µM*,-25%
O=c1c(-c2cccs2)nc2cnc(N3CCOCC3)nc2n1Cc1cccs1,10%,6%
O=c1c(-c2cccs2)nc2cnc(Oc3ccccc3)nc2n1Cc1cccs1,11%,-22%
CN1CCN(c2ncc3nc(CCc4ccccc4)c(=O)n(Cc4cccs4)c3n2)CC1,100µM*,-20%
COCCn1c(=O)c(-c2cccc(C#N)c2)nc2cnc(Oc3ccccc3)nc21,?,-20%
O=c1c(-c2ccccc2)nc2cnc(N3CCOCC3)nc2n1-c1ccccc1,-31%,-17%
C[N+]1(C)[C@@H]2CC(OC(=O)[C@H](CO)c3ccccc3)C[C@H]1[C@H]1O[C@@H]12 (stereo not given in full),1%,-40%
CN1CCN(c2ncc3nc(-c4cccs4)c(=O)n(Cc4ccc(F)cc4)c3n2)CC1,13%,2%
CC(C)c1nc(C(=O)N2CCOc3ccc(CN4CCN(c5ccccn5)CC4)cc3C2)cs1,3%,-22%
O=C1OC2(c3ccccc31)c1cc(Br)c(O)c(Br)c1Oc1c2cc(Br)c(O)c1Br,54%,i
O=C(c1cccc(N2CCCC2=O)c1)N1CCC(Oc2cccc(CN3CCN(c4ccccn4)CC3)c2)CC1,-19%,-22%
O=C([C@@H]1C[C@@H](Sc2nc3ccccc3[nH]2)CN1Cc1ccc(C(F)(F)F)cc1)N1CCN(c2ccccc2F)CC1,-13%,-31%
C=C1C(=C/C=C2\CCC[C@]3(C)[C@@H]([C@H](C)/C=C/[C@@H](O)C4CC4)CC[C@@H]23)C[C@@H](O)C[C@@H]1O,16%,-29%
C=C1CCC(O)C/C1=C\C=C1/CCCC2(C)C1CCC2C(C)/C=C/C(C)C(C)C (stereo not given),-72%,50µM*
CC(=O)c1ccc2c(c1)N(CCCN1CCN(CCO)CC1)c1ccccc1S2,7%,54%
C=CC[C@@H]1/C=C(\C)C[C@H](C)C[C@H](OC)[C@H]2O[C@@](O)(C(=O)C(=O)N3CCCC[C@H]3C(=O)O[C@H](/C(C)=C/[C@@H]3CC[C@@H](O)[C@H](OC)C3)[C@H](C)[C@@H](O)CC1=O)[C@H](C)C[C@@H]2OC,-64%,79µM*
COC(=O)c1c(OC)cc2c(c1C)Oc1c(Cl)c(OC(C)=O)c(Cl)c(C)c1C(=O)O2,-25%,11µM*
COc1ccccc1C(=O)N[C@@H]1c2ccccc2C2(CCN(Cc3c(O)cccc3OC)CC2)[C@H]1O,-5%,-10%
Clc1cccc(C(c2ccc3nc[nH]c3c2)n2ccnc2)c1 (stereo not given),-12%,-14%
CCC(=O)Oc1ccc2c(c1)CC[C@@H]1[C@@H]2CC[C@]2(C)[C@@H](OC(=O)CC)CC[C@@H]12,-19%,27%
Cc1oc(-c2ccccc2NC(=O)C2CCC2)nc1CNC(=O)c1ccccn1,6%,-16%
COc1ccc(CN2CCC3(CC2)c2ccccc2[C@@H](NC(=O)c2ccccc2)[C@@H]3O)cc1O,14%,9%
NC(=NCCCCCCN=C(N)/N=C(\N)Nc1ccc(Cl)cc1)/N=C(\N)Nc1ccc(Cl)cc1,-13%,79µM*!
COc1cc(-c2c(-c3ccc4c(c3)OCO4)noc2-c2ccsc2)ccc1F,25%,?
OCCO[C@@H]1[C@@H](O)[C@H](O)[C@@H](CO)O[C@@H]1O,-10%,16%
SMILES,EPAC1 ag val,EPAC2 ant val
O=c1c2ccccc2oc2ccc(Oc3ccccc3)cc12,100µM*,?
N#CCCn1c(=O)c(-c2cccs2)nc2cnc(N3CCOCC3)nc21,63µM*,29%
O=c1c(O)c(-c2ccccc2)oc2ccc3occc3c12,?,7.1µM*
COC(=O)C1=C(C)NC(C)=C(C(=O)OCC(C)C)C1c1ccccc1[N+](=O)[O-] (stereo not given),-72%,?
O=C(O)CN(CC(=O)O)CC1=CC2C(=CC1=O)Oc1cc(O)c(CN(CC(=O)O)CC(=O)O)cc1C21OC(=O)c2ccccc21 (stereo not given),?,i
Cc1ccc(S(=O)(=O)NC(=O)N[C@@H](C)Cc2ccccc2)cc1,-4%,-4%
COc1ccc(C(C)=O)cc1,14%,-29%
COc1ccc(-n2c(=O)c(-c3cccs3)nc3cnc(Nc4cccc(OC)c4)nc32)cc1,100µM*,28%
COc1cccc(Nc2ncc3ncc(=O)n(Cc4cccs4)c3n2)c1,112µM*,-14%
CC(=O)C[C@H]1c2cc(C(F)(F)F)ccc2S(=O)(=O)N1Cc1ccccc1,22%,?
O=C1CC[C@@H](C(=O)N[C@H]2C[C@@H]2c2ccccc2)N1,-5%,-11%
Cc1ccccc1CNc1ncnc2c1ncn2[C@@H]1O[C@H](CO)[C@@H](O)[C@H]1O,-26%,8%
